This is a sample that favours compounds with a hit; in the whole collection about 11% have one here.
Pf growth 48h: Primary qHTS for delayed death inhibitors of the malarial parasite plastid, 48 hour incubation. P. falciparum luciferase growth in erythrocytes, 48 h. Potency, µM (series often up to 28.7 µM), for inactives: at the highest dose activity change, negative = inhibition, most hits filed as inhibitors. 5.9% of 310,000 active. AID 504832, 2011; further: on the % scale 0 is the no-effect control and ±100 the full control effect
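Compounds are pin-transferred into medium, infected erythrocytes (2% hematocrit, 0.1% parasitemia final) are added, and plates sit one parasite generation at 37 C in 5% CO2. Detection reagent is then added and luminescence measured.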
NS1 inh: qHTS Assay for Inhibitors of Influenza NS1 Protein Function; AID 2326, 2010; Potency, µM (doses to about 46.1 µM), without a hit: at the highest dose activity, positive = more growth; 0.4% of 270,000 active; calls by dose curve; further: actives are rising curves; nearly all actives have a fitted effect of over 50% in size
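Compounds were scored for reversing the slow growth caused by influenza A NS1 in S. cerevisiae, measured by optical density at 600 nm. Assay medium contained 2% galactose at pH 6.0; NS1-free yeast of the same strain were the positive control.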
Vaccinia mCherry: qHTS for Stage-Specific Inhibitors of Vaccinia Orthopoxvirus: mCherry Reporter Primary qHTS | Vaccinia virus mCherry reporter infection, fluorescence | Potency, µM (titrated, usually from 36.5 µM), for inactives: at the top dose activity change, negative = inhibition, usual class: inhibitors | 0.63% of 310,000 active | AID 720579, 2013; calls by dose curve; tested in A549 cells; further: on the % scale 0 is the no-effect control and ±100 the full control effect; nearly all actives have a fitted effect of over 35% in size
Pf growth 96h: Primary qHTS for delayed death inhibitors of the malarial parasite plastid, 96 hour incubation; P. falciparum luciferase reporter growth, 96 h; Potency, µM (top dose mostly 28.7 µM), inactives show at the top dose activity change, negative = inhibition, actives largely listed as inhibitors; 6.9% of 320,000 active; further: on the % scale 0 is the no-effect control and ±100 the full control effect
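Luminescence readout: decreased luciferase signal marks inhibited growth of reporter-expressing P. falciparum in infected red cells (2% hematocrit, 0.05% parasitemia final), exposed to compound two generations (96 h, 37 C, 5% CO2).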
Vaccinia Venus: qHTS for Stage-Specific Inhibitors of Vaccinia Orthopoxvirus: Venus Reporter Primary qHTS; 0.46% of 330,000 active; Potency, µM (series often up to 36.5 µM), without a hit: top-dose activity change, negative = inhibition, hits mostly inhibitors; Vaccinia virus Venus reporter expression, fluorescence; calls by dose curve; tested in A549 cells; further: on the % scale 0 is the no-effect control and ±100 the full control effect; nearly all actives have a fitted effect of over 30% in size
HCV inh: qHTS Assay for Inhibitors of Hepatitis C Virus (HCV). Huh7.5.1 HCVcc-Cre infection, luciferase reporter, 44 h. 3.4% of 340,000 active. Potency, µM (highest dose often 41.8 µM), inactives show top-dose activity change, negative = inhibition, actives largely listed as inhibitors; further: on the % scale 0 is the no-effect control and ±100 the full control effect
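Luciferase read-out (15 sec integration) after a 15 min room-temperature substrate step quantifies HCVcc-Cre infection. Cells, 1,000 per well, had compound added 4 h post-plating, then virus at ~0.5 moi, and were cultured 44 h.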
Numbers without * were called inactive; i = inactive; u = inconclusive; x = no result shown; [ ] = dose if it differs, or a comment. Unless noted, the call rests on the fitted dose curve; in most records, active means well fitted inhibition curve with a large enough effect; inconclusive means small, poorly fitted or top-dose-only effect, or another doubt; inactive means no such curve, though single readings can be large or run the other way. Potency means the concentration at half of the fitted maximal effect.

SMILES	Pf growth 48h	NS1 inh	Vaccinia mCherry	Pf growth 96h	Vaccinia Venus	HCV inh
COc1ccc(/C=C2/SC(=S)N(Cc3ccccc3)C2=O)cc1O	8.3µM*	5%	x	u	x	u
COC(=O)c1c(NC(=O)Cc2cccs2)sc(C(=O)N2CCCCC2)c1C	u	-42%	-20%	-4%	-11%	u
CC[n+]1c(/C=C/c2ccc(N(C)C)cc2)ccc2ccccc21	0.66µM*	-35%	301%	0.41µM*	392%	-20%[0.335 µM]
Cc1cccc(NC(=O)c2cnc3sccn3c2=O)c1	160%	-32%	-17%	412%	-24%	16%
Cc1cc(C(=O)NN=C(CCC(=O)O)c2cccs2)c(C)o1	x	x	-15%	x	-6%	-5%
CCOc1ccc(NC(=O)CN(C)C(=O)CCC2CCCCC2)cc1OCC	u	x	-5%	15µM*	-20%	-8%
O=C1CCCC2=C1C(c1cccs1)Nc1ccccc1N2 (configuration not stated)	11%	-3%	-13%	41%	-6%	22%
CCCCN(c1ccccc1)S(=O)(=O)c1ccc2c(c1)CCN2C(=O)CCC(=O)O	u	0%	x	9.3µM*	x	15%
COc1ccccc1-c1nn2c(-c3ccccc3Cl)nnc2s1	u	13µM*	x	x	x	x
Cc1ccc(-c2ccc(C(=O)Nc3ccccc3)o2)c2ccccc12	-9%	-23%	-4%	u	-21%	u
Cc1nn2c(Nc3ccc(F)cc3)c3c(nc2c1-c1ccccc1)CCC3	u	0%	-15%	u	-7%	20%
CC(C)C(=O)N[C@H]1CCC2C3CC=C4C[C@@H](O)CC[C@]4(C)C3CC[C@@]21C (some centres not stated)	x	x	i	x	-10%	-18%
COc1ccc(C(CNC(=O)COc2ccc(Cl)cc2C)N2CCCCC2)cc1 (configuration not stated)	12µM*	-3%	i	-29%	-11%	u
O=S(=O)(N/N=C\c1cn(-c2ccccc2)nc1-c1ccccc1)c1ccccc1	7%	-6%	-6%	98%	-19%	8%
Cc1ccc(S(=O)(=O)N2Cc3ccccc3CC2C(=O)Nc2cc(C)on2)cc1 (configuration not stated)	-17%	-3%	i	2%	-9%	-16%
COc1ccccc1N1CCN(CC(=O)c2c(C)n(C)c3ccccc23)CC1	u	3%	x	u	x	-32%
COc1ccc(OCC(O)CN2CCOCC2)cc1 (configuration not stated)	u	6%	x	26%	x	2%
Cc1c(C(=O)NCc2ccco2)sc2nc(-c3ccccc3)cn12	u	-210%	-13%	u	u	10µM*
CCCCCCCNC(=O)C1(CC2CC(c3cccc(Br)c3)=NO2)CCN(C(=O)CCCCCBr)CC1 (configuration not stated)	13µM*	x	-25%	u	u	u
Cc1cc(OCC(=O)Nc2ccccn2)c2c(C)cc(=O)oc2c1	19%	12%	i	35%	-10%	-18%
Cc1ccc(S(=O)(=O)N2CCOCC2)cc1NC(=O)Cn1c(=O)ccn(Cc2ccccc2)c1=O	x	x	i	x	-9%	7%
Fc1ccccc1CSc1nncn1NC/C=C/c1ccccc1	u	-7%	x	-7%	-16%	17%
CCc1ccc(OCc2ccc(C(=O)NCc3ccccn3)o2)cc1	u	-33%	x	10µM*	-2%	1%
O=C(c1cc(F)c(F)cc1Cl)N1CCN(c2ncccn2)CC1	-2%	13%	x	5.2µM*	x	7%
CC(=O)c1ccc(NC(=O)C2CCCNC2=O)cc1 (configuration not stated)	15%	4%	x	5.2µM*	x	-5%
Cn1c(-c2cccs2)[n+](C)c2ccccc21	1µM*	x	-14%	-11%	-23%	11µM*
O=C1CCC[C@@H]2Cc3nc4ccc(Cl)cc4cc3[C@@H]3CCN1[C@H]23	x	x	-13%	x	-16%	-16%

Bioassay records from PubChem.
